Assay results published in PubChem BioAssay.
Values without a mark were called inactive. For some assays here: Entries with a potency or affinity are not part of this list. Active and inactive are the calls of the source. Unless noted, no rule for the calls is given here.

What was measured:
[1] = antimalarial activity against Dd2 strain (AID 2302;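 active = growth inhibition above 50% at the single 2 µM test dose, taken to imply half-maximal potency below 2 µM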;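 also: 0% = DMSO untreated growth and 100% = chloroquine plus artemisinin killed control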); conditions: P. falciparum Dd2 in RBCs, LDH growth readout, 72 h; at 2 µM; stronger effect = higher value
[2] = HepG2 cytotoxicity, primary screen, cytotoxicity control for P. falciparum antimalarial project, cell-based, ATP luminescence (AID 2303;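 active = inhibition above 50%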;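 also: 0% = DMSO wells and 100% = digitonin-killed cells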); conditions: HepG2 viability, 24-48 h, at 10 µM, stronger effect = higher value
[3] = target: L-lactate dehydrogenase (Plasmodium falciparum (isolate CDC / Honduras)) (UniProt Q27743); test: PfLDH activity inhibition – cell lysate, 3D7 strain, counter-screen for P. falciparum growth inhibition project (AID 2304);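 also: 0% = vehicle and 100% = reference inhibitor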; conditions: P. falciparum 3D7 crude extract, LDH APAD/NBT absorbance; at 2 µM; stronger effect = higher value
Chain of L-lactate dehydrogenase (Plasmodium falciparum (isolate CDC / Honduras)) (Q27743 whole entry, looked up): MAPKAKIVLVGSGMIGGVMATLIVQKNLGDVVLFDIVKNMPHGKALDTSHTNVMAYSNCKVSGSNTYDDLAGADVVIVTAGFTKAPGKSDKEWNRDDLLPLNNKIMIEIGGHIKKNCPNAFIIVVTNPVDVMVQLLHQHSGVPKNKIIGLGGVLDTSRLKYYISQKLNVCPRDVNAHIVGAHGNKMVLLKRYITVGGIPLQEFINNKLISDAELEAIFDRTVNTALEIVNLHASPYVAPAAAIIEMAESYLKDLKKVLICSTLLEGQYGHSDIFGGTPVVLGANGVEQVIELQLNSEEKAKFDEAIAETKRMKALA

[4] = inhibition of 3D7 malaria parasite growth – strain 3D7 (AID 2306);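 also: 0% = DMSO wells and 100% = chloroquine plus artemisinin control wells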; conditions: P. falciparum 3D7 erythrocytic growth, LDH absorbance, 72 h; at 2 µM; stronger effect = higher value
[5] = target: Calcium-dependent protein kinase 1 (Plasmodium falciparum (isolate 3D7)) (UniProt P62344); test: PfCDPK1 kinase inhibitors, biochemical, TCAMS library (AID 1159585; cut-off not given, nearly all actives have IC50 up to about 0.98 µM;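 also: inhibitors leave more ATP so luminescence rises with inhibition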); conditions: recombinant PfCDPK1, Kinase-Glo ATP depletion luminescence
Chain of Calcium-dependent protein kinase 1 (Plasmodium falciparum (isolate 3D7)) (P62344 whole entry, looked up): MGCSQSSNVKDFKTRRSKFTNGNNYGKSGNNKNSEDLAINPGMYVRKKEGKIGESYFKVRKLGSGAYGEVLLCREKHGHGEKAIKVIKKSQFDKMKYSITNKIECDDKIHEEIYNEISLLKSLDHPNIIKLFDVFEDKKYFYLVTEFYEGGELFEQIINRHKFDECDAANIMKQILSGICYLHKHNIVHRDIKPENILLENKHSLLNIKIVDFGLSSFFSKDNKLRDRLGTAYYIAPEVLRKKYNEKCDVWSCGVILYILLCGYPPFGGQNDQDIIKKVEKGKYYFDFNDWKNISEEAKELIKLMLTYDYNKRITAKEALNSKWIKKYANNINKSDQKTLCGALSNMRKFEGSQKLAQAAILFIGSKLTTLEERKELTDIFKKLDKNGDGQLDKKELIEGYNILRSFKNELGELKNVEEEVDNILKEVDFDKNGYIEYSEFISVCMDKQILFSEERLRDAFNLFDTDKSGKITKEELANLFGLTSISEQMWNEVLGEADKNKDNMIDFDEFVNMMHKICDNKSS

[6] = target: Plasmodium falciparum protein kinase 6 (PK6, PF3D7_1337100) (UniProt Q8IDW1); test: PfPK6 kinase inhibitors, biochemical, TCAMS library (AID 1159586); conditions: recombinant PfPK6, Kinase-Glo ATP depletion luminescence
Chain of Plasmodium falciparum protein kinase 6 (PK6, PF3D7_1337100) (Q8IDW1 1-305): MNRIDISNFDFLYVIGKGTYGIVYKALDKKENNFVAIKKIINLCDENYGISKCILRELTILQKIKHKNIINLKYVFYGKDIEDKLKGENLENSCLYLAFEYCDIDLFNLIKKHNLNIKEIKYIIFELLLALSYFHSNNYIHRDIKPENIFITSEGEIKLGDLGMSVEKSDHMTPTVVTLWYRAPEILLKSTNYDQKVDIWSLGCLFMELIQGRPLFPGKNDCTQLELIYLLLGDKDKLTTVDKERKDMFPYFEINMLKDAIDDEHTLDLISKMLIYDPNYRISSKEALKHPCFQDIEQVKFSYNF

[7] = target: Protein kinase 7 (PK7), Plasmodium falciparum 3D7 (PF3D7_0213400) (UniProt Q7YTF7); test: inhibition of Plasmodium PK7 catalytic activity – biochemical, TCAMS antimalarial set, Kinase-Glo luminescence (AID 1159587); conditions: recombinant PfPK7, Kinase-Glo ATP depletion luminescence
Chain of Protein kinase 7 (PK7), Plasmodium falciparum 3D7 (PF3D7_0213400) (Q7YTF7 1-343): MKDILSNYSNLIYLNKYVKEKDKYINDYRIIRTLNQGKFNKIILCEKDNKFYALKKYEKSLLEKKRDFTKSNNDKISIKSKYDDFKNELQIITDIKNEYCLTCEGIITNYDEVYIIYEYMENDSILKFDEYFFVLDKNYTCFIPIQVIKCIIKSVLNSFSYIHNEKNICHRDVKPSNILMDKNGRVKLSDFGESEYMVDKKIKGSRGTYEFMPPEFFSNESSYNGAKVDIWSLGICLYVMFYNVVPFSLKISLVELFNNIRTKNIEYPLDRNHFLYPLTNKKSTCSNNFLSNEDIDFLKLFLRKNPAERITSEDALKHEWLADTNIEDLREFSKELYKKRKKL

[8] = target: Calcium-dependent protein kinase 4 (Plasmodium falciparum (isolate 3D7)) (UniProt Q8IBS5); test: PfCDPK4 kinase inhibitors, biochemical, TCAMS library (AID 1159588; cut-off not given, nearly all actives have IC50 up to about 0.91 µM); conditions: recombinant PfCDPK4, Kinase-Glo ATP depletion luminescence
Chain of Calcium-dependent protein kinase 4 (Plasmodium falciparum (isolate 3D7)) (Q8IBS5 whole entry, looked up): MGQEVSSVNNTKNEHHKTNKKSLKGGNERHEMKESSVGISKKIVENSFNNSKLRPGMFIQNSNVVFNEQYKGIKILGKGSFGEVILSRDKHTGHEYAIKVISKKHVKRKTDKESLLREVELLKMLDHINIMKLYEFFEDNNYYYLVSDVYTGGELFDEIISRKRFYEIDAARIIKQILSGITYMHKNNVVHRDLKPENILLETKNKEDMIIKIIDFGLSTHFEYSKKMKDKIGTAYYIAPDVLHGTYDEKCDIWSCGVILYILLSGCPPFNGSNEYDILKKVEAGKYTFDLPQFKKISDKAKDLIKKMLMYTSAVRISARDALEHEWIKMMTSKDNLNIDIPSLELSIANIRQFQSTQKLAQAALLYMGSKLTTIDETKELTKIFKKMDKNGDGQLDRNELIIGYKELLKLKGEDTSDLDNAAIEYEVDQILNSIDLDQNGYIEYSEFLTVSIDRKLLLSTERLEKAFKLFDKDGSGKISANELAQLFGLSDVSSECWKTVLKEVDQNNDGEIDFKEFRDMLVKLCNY

| SMILES | growth inhibition [1] | inhibition [2] | inhibition [3] | growth inhibition [4] | outcome [5] | outcome [6] | outcome [7] | outcome [8] |
| --- | --- | --- | --- | --- | --- | --- | --- | --- |
| CCOc1ccc(CCC(=O)O)cc1OCC | -3% | 60% (active) | 6% | 94% (active) | inactive | inactive | inactive | inactive |
| Cc1[nH]nc2ccc(-c3cc(OC[C@@H](N)Cc4ccccc4)cnc3-c3ccccc3OCc3cccc(F)c3)cc12 | 91% (active) | 55% (active) | -2% | 91% (active) | inactive | inactive | inactive | inactive |
| CCC(=O)N(c1ccccc1)C1CCN(CCCC(NC(=O)c2cc(C(F)(F)F)cc(C(F)(F)F)c2)c2ccc(Cl)c(Cl)c2)CC1 (stereo not given) | 57% (active) | 24% | 0% | 96% (active) | inactive | inactive | inactive | inactive |
| COc1ccc2nccc([C@@H](O)CN3CCC(NC(=O)C(c4cc5ccccc5o4)N4CCN(Cc5ccccc5)CC4)CC3)c2c1 (stereo not given in full) | 75% (active) | 30% | -5% | 91% (active) | inactive | inactive | inactive | inactive |
| O=C(Nc1ccc2nc(-c3ccccc3)[nH]c2c1)c1cc(-c2ccc3c(c2)OCCO3)n[nH]1 | 75% (active) | 58% (active) | -2% | 100% (active) | inactive | inactive | inactive | inactive |
| Nc1ccc2[nH]cc(C3CCN(CC4CCN(C(=O)/C=C/c5ccc(Cl)c(Cl)c5)CC4)CC3)c2n1 | 97% (active) | 53% (active) | -2% | 99% (active) | inactive | inactive | inactive | inactive |
| O=C(NC1CCCCC1)N(Cc1ccccc1-c1ccc(CNCCc2ccccc2)cc1)C1CCN(Cc2ccccc2)CC1 | 92% (active) | 96% (active) | -6% | 90% (active) | inactive | inactive | inactive | inactive |
| CCCCC(CC)CN1C(=O)C(c2ccccc2)(c2ccccc2)N=C1N (stereo not given) | 98% (active) | 32% | 4% | 94% (active) | inactive | inactive | inactive | inactive |
| CCOC(=O)c1ccc(NC(=O)N[C@@H](Cc2ccccc2)C(=O)NC2CCN(Cc3ccc(O)c(OC)c3)C2)cc1 (stereo not given in full) | 0% | -1% | -2% | 88% (active) | inactive | inactive | inactive | inactive |
| CC(c1cccc(S(=O)(=O)NCc2ccc(Cl)cc2Cl)c1)N1CCC(N2CCCCC2)CC1 (stereo not given) | 40% | 36% | -2% | 100% (active) | inactive | inactive | inactive | inactive |
| CN(C)Cc1cccc2[nH]c(-c3csc(Cc4cc(Cl)ccc4OCc4ccccc4)n3)nc12 | 77% (active) | 14% | -2% | 100% (active) | inactive | inactive | inactive | inactive |
| COc1ccc(CNC2Cc3ccccc3C2)cc1-c1ccc(S(=O)(=O)NCc2ccccc2)s1 | 25% | 22% | 4% | 97% (active) | inactive | inactive | inactive | inactive |
| Nc1nccc2ccc(-c3ccc(OCc4ccccc4)cc3)cc12 | 67% (active) | 40% | -8% | 101% (active) | inactive | inactive | inactive | inactive |
| O=C(NCCCCN1CCC(c2ccc3c(c2OCCO)CCCC3)CC1)c1ccc(-c2ccc(C(F)(F)F)cc2)cc1 | 38% | 100% (active) | 6% | 98% (active) | inactive | inactive | inactive | inactive |
| O=C(CCc1cccnc1)Nc1cccc(-c2ccc(-c3nc4ccc(C(F)(F)F)cc4[nH]3)cc2)c1 | -5% | 38% | 3% | 93% (active) | inactive | inactive | inactive | inactive |
| COc1cc(/C=C/C(=O)NC2CCC(N3CCC(c4ccccc4C)CC3)CC2)cc(OC)c1 (stereo not given) | 11% | 51% (active) | -4% | 89% (active) | inactive | inactive | inactive | inactive |
| Cc1cccc2[nH]c(-c3ccc(-c4ccc(NC(=O)Nc5cccc(C#N)c5)cc4)cc3)nc12 | 100% (active) | 28% | 6% | 101% (active) | inactive | inactive | inactive | inactive |
| c1ccc2c(NCCCCCCCNc3ccnc4ccccc34)ccnc2c1 | 94% (active) | 91% (active) | 1% | 101% (active) | inactive | inactive | inactive | inactive |
| CCOC(=O)CC[C@@H](NC(=O)c1ccc(NCc2ccc3ccc4nc(C)[nH]c(=O)c4c3c2)cc1F)C(=O)N[C@@H](Cc1c[nH]c2ccccc12)C(=O)OCC | 77% (active) | 45% | 0% | 98% (active) | inactive | inactive | inactive | inactive |
| COc1ccc2c(c1)S(=O)(=O)N=C(N1CCCC1c1ccc(Cl)c(Cl)c1)N2C (stereo not given) | 19% | -2% | 0% | 89% (active) | inactive | inactive | inactive | inactive |

| SMILES | growth inhibition [1] | inhibition [2] | inhibition [3] | growth inhibition [4] | outcome [5] | outcome [6] | outcome [7] | outcome [8] |
| --- | --- | --- | --- | --- | --- | --- | --- | --- |
| CN1CCC(Oc2ccc(CN3CC[C@H](NC(=O)c4cc(F)cc(F)c4)C3)c3ccccc23)C1 (stereo not given in full) | 23% | 26% | 5% | 98% (active) | inactive | inactive | inactive | inactive |
| CCOC(=O)CNCC(=O)c1ccc(OCc2ccccc2)cc1 | 43% | 4% | -3% | 95% (active) | inactive | inactive | inactive | inactive |
| CCOC(=O)NOC(C(=O)O)c1ccccc1 (stereo not given) | 17% | 4% | -1% | 99% (active) | inactive | inactive | inactive | inactive |
| COc1ccc(CCN2CC[C@H](Nc3nc(-c4ccc(F)c(F)c4)nc4ccccc34)C2)cc1S(N)(=O)=O | 64% (active) | 18% | -8% | 99% (active) | inactive | inactive | inactive | inactive |
| CCCCC1=CC2C(=O)C(C(=O)OC)=CN=C2C=C1OCc1ccccc1 (stereo not given) | 98% (active) | 7% | 2% | 99% (active) | inactive | inactive | inactive | inactive |
| O=C(Nc1cccc(-c2nn3ccccc3c2-c2ccnc(Nc3cccc(C(F)(F)F)c3)n2)c1)c1c(F)cccc1F | 91% (active) | 43% | -2% | 97% (active) | inactive | inactive | inactive | inactive |
| CCOc1cc(C(=O)N[C@@H](Cc2ccccc2)[C@H](O)CNCc2cc(OC)cc(OC)c2)cc(N2CCCCS2(=O)=O)c1 | 98% (active) | -2% | 5% | 100% (active) | inactive | inactive | inactive | inactive |
| O=c1cnc2ccc(F)cc2n1CCN1CCC(NCc2cc(-c3ccccc3)cs2)CC1 | 14% | -5% | -2% | 91% (active) | inactive | inactive | inactive | inactive |
| Cc1cnc(-c2ccc(NC(=O)N3CCc4cc5nccc(N6CCN7CCC[C@H]7C6)c5cc43)c3ccccc23)o1 | 45% | 12% | -1% | 100% (active) | inactive | inactive | inactive | inactive |
| Cc1ccc(CON2C(N)=NC(N)=NC23CCCCC3)c2ccccc12 | 56% (active) | 57% (active) | -8% | 98% (active) | inactive | inactive | inactive | inactive |
| O=C(NCCCc1ccccc1)c1csc(C2CCCN(C(=O)c3ccc(O)c(-c4cccc5ccccc45)c3)C2)n1 (stereo not given) | 98% (active) | 3% | -1% | 97% (active) | inactive | inactive | inactive | inactive |
| O=C(/C=C/c1ccc(Cl)cc1)NCCCCCN1CCC(C(=O)Nc2ccc(Cl)c(Cl)c2)CC1 | -4% | 47% | -3% | 100% (active) | inactive | inactive | inactive | inactive |
| O=C(/C=C/c1ccc(Cl)c(Cl)c1)NC1CCC(CN2CCC(c3coc4ccccc34)CC2)CC1 (stereo not given) | 41% | 40% | 3% | 102% (active) | inactive | inactive | inactive | inactive |
| FC(F)(F)c1cccc(CNC2CCN(CC3CCCCC3)CC2)c1 | 12% | 0% | 0% | 101% (active) | inactive | inactive | inactive | inactive |
| NC1=NC2(CCCCC2)N(OCCCCCCCCNc2nc(N)nc(N)n2)C(N)=N1 | 99% (active) | 44% | -5% | 96% (active) | inactive | inactive | inactive | inactive |
| COc1ccc(Nc2nccc(NCCNC(=O)c3cc4ccccc4s3)n2)cc1 | 7% | 6% | -1% | 98% (active) | inactive | inactive | inactive | inactive |
| O=C(/C=C/c1cccc(Cl)c1)NCCCCCN1CCC(c2c[nH]c3ccccc23)CC1 | 17% | 46% | -2% | 89% (active) | inactive | inactive | inactive | inactive |
| CCc1ccc(C2CCN(CCCCNC(=O)c3ccc(NC(=O)c4ccc(Cl)cc4)cc3)CC2)c(OCC(=O)OC)c1 | 12% | 32% | 6% | 95% (active) | inactive | inactive | inactive | inactive |
| C=Cc1sc(CNCCCNc2cc(=O)c3ccccc3[nH]2)c(C)c1Br | 35% | -5% | -6% | 94% (active) | inactive | inactive | inactive | inactive |
| CCCOc1ccc(C=C(CC(=O)O)c2nc3ccccc3s2)cc1OCC | 84% (active) | 7% | -1% | 89% (active) | inactive | inactive | inactive | inactive |
